An excerpt weighted towards active compounds, which were near 0.65% of everything screened.
NS1 inh – qHTS Assay for Inhibitors of Influenza NS1 Protein Function | Potency, µM (series often up to 46.1 µM) | 270,000 compounds, 0.4% hits | AID 2326, 2010; note: actives are rising curves; nearly all actives have a fitted effect of over 50% in size
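In this qHTS, NS1 from influenza A is expressed in budding yeast, where it slows growth. Cells are switched from glucose to 2% galactose medium (pH 6.0, -URA), treated with compound, and growth recovery is read at OD600.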
SARS PLpro yeast – qHTS of Yeast-based Assay for SARS-CoV PLP; S. cerevisiae expressing SARS-CoV PLpro, growth rescue; 330,000 compounds, 0.19% hits; Potency, µM (top dose mostly 32.9 µM), actives largely listed as activators; note: nearly all actives have a fitted effect of over 55% in size
AMA1-RON2 inh – qHTS for Inhibitors of AMA1-RON; Towards Development of Antimalarial Drug Lead: Primary Screen; Plasmodium falciparum AMA1 (3D7) - RON2 peptide interaction; AlphaScreen AMA1-biotinylated RON2 peptide binding; Potency, µM (top dose mostly 58.2 µM), usual class: inhibitors; 360,000 compounds, 0.2% hits; AID 720542, 2013; active = well fitted inhibition curve with a large enough effect; inconclusive = small, poorly fitted or top-dose-only effect; inactive = no such curve, though single readings can be large or run the other way; note: nearly all actives have a fitted effect of over 45% in size
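AMA1 (3D7) with his tag at 25 nM final met compounds first, then biotinylated RON2 peptide at 25 nM; detection used donor plus acceptor beads, 10 µg/mL apiece, read by AlphaScreen after 30 min at room temperature.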
Flu NS1 inh – Assay for Inhibitors of Influenza NS1 Protein Function: Hit Validation. shares compounds with NS1 inh. influenza NS1 function cell assay, 15-point titration. activity change, negative = inhibition, % at 32.9 µM. 1,400 tested, under 10 active
Flu PR8 replic – Assay for Inhibitors of Influenza NS1 Protein Function: Influenza virus replication assay in MDCK cells infected with virus A/PR/8/34 | MDCK infected influenza A/PR/8/34, virus titer TCID50; hits give low values | virus titer (log TCID50), log10 TCID50 at 5 µM | AID 504647, 2011 | shares compounds with NS1 inh | 95 compounds, 30% hits; call rule not given here
Hits are given with their value; i = inactive; ? = inconclusive; nt = no result given; [ ] = dose if it differs, or a comment. Unless noted, calls come from the whole dose curve.

SMILES	NS1 inh	SARS PLpro yeast	AMA1-RON2 inh	Flu NS1 inh	others
Cc1cccc(N2CCC(N=CN(C)C)=N2)c1	nt	i	i	nt
C=CCOC(=O)C1=C(C)NC(=S)NC1/C=C/c1ccccc1 (configuration not stated)	i	i	i	nt
Cc1ccc(C(=O)Nc2ccccc2C(=O)O)cc1S(=O)(=O)Nc1ccccc1	15.8µM	i	i	i
O=C(N/N=C/c1ccc([N+](=O)[O-])o1)c1ccccc1NS(=O)(=O)c1cccs1	i	i	i	nt
COc1cc(OC)c(OC)cc1/C=N/Nc1nc2ccccc2[nH]1	i	i	i	nt
COc1ccc(Cn2c(O)c(/C=N/NC(=O)c3ccncc3)c(=O)[nH]c2=O)cc1	i	i	i	nt
O=C(COC(=O)CCNS(=O)(=O)c1ccccc1)NC(=O)Cc1ccccc1	nt	i	i	nt
Cc1ccc(NC(=S)NCC2CCCO2)cc1C (configuration not stated)	i	i	i	nt
COCCCN=C1NN=C(c2cc(C)n(Cc3ccco3)c2C)CS1	?	i	i	nt
COc1ccc(S(=O)(=O)N2CCCCC2)cc1NS(=O)(=O)c1cc(Cl)ccc1Cl	22µM	i	i	i	Flu PR8 replic=i
Cc1ccc(C2NC(=O)CCC2[N+](=O)[O-])cc1 (configuration not stated)	nt	i	i	nt
Cn1c(CO)cnc1-c1ccccc1	i	i	i	nt
Cc1cccc(NS(=O)(=O)c2ccc3c(c2)NC(=O)CO3)c1C	i	?	i	nt
COc1cc(CNc2ccc3[nH]c(=O)[nH]c3c2)cc(Br)c1OCc1ccccc1F	0.79µM	?	i	i
CCC(CC)c1nnc(NC(=O)c2cccc(S(=O)(=O)N3CCOCC3)c2)s1	nt	i	i	nt
COC(=O)c1cncn1Cc1ccccc1	nt	nt	i	nt
COc1ccccc1NS(=O)(=O)c1ccc(NC(=O)N2CCCCC2)cc1	i	i	i	nt
CCc1ccc(OC2=NS(=O)(=O)c3ccccc32)cc1	i	i	i	nt
CN(C)c1cccc(C(=O)N/N=C/c2ccoc2)c1	nt	nt	i	nt
CN(C)c1ccc(NC(=O)CSc2n[nH]c(-c3ccncc3)n2)cc1	nt	nt	i	nt
CC(C(=O)OCC(=O)c1cccc([N+](=O)[O-])c1)N1C(=O)C2C3C=CC(C3)C2C1=O (configuration not stated)	i	i	i	nt
CCc1cccc(C)c1NC(=S)NCc1ccc2c(c1)cc(C)n2C	14µM	i	i	i
CN(CC(=O)Nc1ccccc1Cl)C(=O)COC(=O)c1cc(S(=O)(=O)N(C)C)ccc1N1CCCC1	nt	i	i	nt
CCOc1ccc(S(=O)(=O)N2CCOCC2)cc1NC(=O)c1ccc(N2CCCC2=O)cc1	nt	i	i	nt
CCC(C)NC(=O)COC(=O)Cc1sc(N)nc1-c1ccc(C)cc1 (configuration not stated)	1.1µM	i	i	i
SMILES	NS1 inh	SARS PLpro yeast	AMA1-RON2 inh	Flu NS1 inh	others
CN(C)CCN=Cc1c(O)n(-c2cccc3ccccc23)c(=O)[nH]c1=O	?	i	i	i
CC(C)C[C@@H](C(=O)O)N(Cc1cccc(CN([C@@H](CC(C)C)C(=O)O)S(C)(=O)=O)c1)S(C)(=O)=O	i	i	i	nt
CC1=C(C(=O)N2CCCCCC2)CC(CC(=O)NC(c2ccccc2)c2ccccc2)C(=O)N1Cc1ccccc1 (configuration not stated)	nt	nt	i	nt
Cc1onc(-c2ccccc2)c1C(=O)NC(=S)NNC(=O)c1cccnc1	i	i	i	nt
COc1cc(/C=N/NC(=O)C(=O)/C=C2\NC3(CCCC3)Cc3ccccc32)ccc1O	i	i	i[2.32 µM]	nt
O=C(CC1SC2=NCCN2C1=O)Nc1ccc(Br)cc1 (configuration not stated)	i	i	i	nt
Cc1ccc(C(=O)Nc2ccccc2C(=O)NCc2ccco2)cc1S(=O)(=O)N1CCCCC1	10µM	i	i	i
CCOC(=O)c1ccc(NC(=O)CSc2nnc(CCc3ccc(C)o3)n2-c2ccccc2)cc1	1.4µM	i	i	i	Flu PR8 replic=i
